Compound activity as filed in PubChem BioAssay.
Sampled rows, rich in hits. Any-hit rate of the full collection: about 2.4%.
Cruzain inh Det: cruzain (T. cruzi) inhibition with detergent; P25779; purified cruzain, Z-FR-AMC fluorescence, 0.01% Triton; Potency, µM, for inactives: max response, negative = inhibition, hits mostly inhibitors; hit rate 0.43% among 200,000; AID 1478;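 note: plate controls were neutral wells for no effect and buffer without enzyme for full effect; nearly all actives have a fitted effect of over 40% in size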
Target sequence (P25779 123-467 limits assumed): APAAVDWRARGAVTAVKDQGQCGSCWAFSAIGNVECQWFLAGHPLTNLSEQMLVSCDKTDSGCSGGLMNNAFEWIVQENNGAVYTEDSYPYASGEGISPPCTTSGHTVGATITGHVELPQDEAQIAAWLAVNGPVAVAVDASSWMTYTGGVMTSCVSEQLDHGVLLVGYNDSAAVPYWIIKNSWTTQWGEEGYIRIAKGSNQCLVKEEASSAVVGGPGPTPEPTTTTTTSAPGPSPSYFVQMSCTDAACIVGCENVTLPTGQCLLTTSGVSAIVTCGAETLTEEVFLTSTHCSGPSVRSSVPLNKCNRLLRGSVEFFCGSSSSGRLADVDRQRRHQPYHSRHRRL
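Cruzain (1.5 nM) preincubated 15 min at RT with compound in 100 mM sodium acetate pH 5.5, 5 mM DTT, 0.01% Triton X-100. Reaction started with 2 uM Z-FR-AMC; AMC fluorescence (ex 360/em 450 nm) change over 60 s gave rate.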
Cruzain noTriton: cruzain (T. cruzi) inhibition without detergent; hit rate 2.3% among 200,000; purified cruzain, Z-FR-AMC fluorescence, no detergent; Potency, µM, for inactives: max response, negative = inhibition, hits mostly inhibitors;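 note: plate controls were enzyme without inhibitor for no effect and buffer without enzyme for full effect; nearly all actives have a fitted effect of over 40% in size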
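Purified cruzain at 1.5 nM, pre-incubated 15 min with compound at room temperature in 100 mM sodium acetate pH 5.5, 5 mM DTT, 0.00005% Triton X-100. Reaction started with 2 uM Z-FR-AMC; AMC fluorescence increase over 60 s gives rate.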
The depositor's hits bear a star; ? = inconclusive. Calls come from the whole dose curve; as a rule, active = well fitted curve in the direction sought with a large enough effect; inconclusive = small, poorly fitted or top-dose-only effect, or another doubt; inactive = no such curve, though single readings can be large; an effect the other way counts as inactive or inconclusive. Potency is the fitted concentration of half-maximal effect.

SMILES | Cruzain inh Det | Cruzain noTriton
Cc1cc(C)cc(NC(=O)CCN2C(=O)c3ccccc3Sc3ncccc32)c1 | -1% | 4%
CC(C)[C@H](NC(=O)[C@H](CCCN=C(N)N)NC(=O)NC(Cc1ccccc1)C(=O)O)C(=O)NC(C=O)CCCN=C(N)N (stereo not given in full) | 0.035µM* | 0.032µM*
COc1ccc(C(=O)n2nc(-c3ccco3)nc2NCc2cccs2)cc1OC | -8% | 18%
Cc1cccc(N2CCN(C(=O)C3CCN(S(=O)(=O)Cc4ccccc4)CC3)CC2)c1C | -3% | 4%
O=C(O)CNC(=O)c1ccc(CO)o1 | 4% | -1%
CSc1cccc(NC(=O)Cn2ncn3c(cc4ccccc43)c2=O)c1 | -3% | -21%
Cc1ccc(-n2nc(C(=O)N3CCC(C)CC3)c(=O)n(C)c2=O)cc1 | -3% | -1%
C/C(=N\Nc1ccc(S(=O)(=O)Nc2ccc(Cl)cc2)cc1[N+](=O)[O-])c1ccc(N2CCOCC2)cc1 | -6% | 10µM*
C=C(C)CN(CC#N)CC(=C)C | 3% | 6%
Cc1ccc(OCCn2cc(/C=C3\C(=O)NN(c4ccccc4)C3=O)c3ccccc32)cc1 | -7% | 10µM*
CCCCc1cc(=O)oc2c(CN(CC)CC)c(O)c(Cl)cc12 | 28µM* | ?
Cc1cc(C)cc(N2Cc3ccccc3C2)c1 | 1% | 13µM*
O=C(CSc1nnc(-c2cccc(S(=O)(=O)N3CCCCC3)c2)o1)c1ccc[nH]1 | 0% | 16µM*
O=C(CC1N=C2c3ccccc3N=C(SCc3ccccc3Cl)N2C1=O)NC1CCCCC1 (stereo not given) | 1% | 2%
N#CC1=C(N)SC(N)=C(C#N)C1c1cccc(Oc2ccccc2)c1 | -18% | 25µM*
Cc1noc2ncc(C(=O)c3cc(F)ccc3O)cc12 | 1% | -5%
Cc1ccc2[nH]c3c(=O)n(CC(=O)N4CCCC(C)C4)ncc3c2c1 (stereo not given) | -2% | -1%
CC(C)(C)C(=O)Nc1ccccc1C(=O)OCc1cc(=O)n2ccsc2n1 | 0% | 14%
COc1ccc(Oc2ncc3nc(C)c(=O)n(C4CC4)c3n2)cc1 | 0% | -13%
Cc1ccc(C(=O)CSc2nc3cc(S(=O)(=O)N4CCOCC4)ccc3o2)cc1 | 1% | 12%
CCOC(=O)c1cc2c(=O)n3ccccc3nc2n(CC2CCCO2)c1=NC(C)=O (stereo not given) | 32µM* | 10µM*
O=C(CSc1nc2ccccc2o1)Nc1nc(-c2ccccc2)cs1 | -4% | ?
Cc1ccc(-c2nnc(SCC(=O)NC(C)(C)C)nc2-c2ccc(C)cc2)cc1 | -11% | -22%
O=C1CC(SCc2nc3ccccc3[nH]2)C(=O)N1c1ccc(F)c(Cl)c1 (stereo not given) | -19% | 16µM*
COc1cccc(NC(=O)CSc2nc3c([nH]c4ccccc43)c(=O)n2-c2cccc(Cl)c2)c1 | 0% | -22%
SMILES | Cruzain inh Det | Cruzain noTriton
O=C1CCNc2ccc(-c3ccccc3)cc21 | -5% | 20µM*
CCn1c(C(=O)N2CCCC(C(=O)NCCCOC)C2)cc2sccc21 (stereo not given) | -2% | -17%
CN(C)CCNS(=O)(=O)N(C)C | 0% | 6%
COC(=O)c1cccc(-n2nnnc2SCC(=O)Nc2nc3c(s2)CCCC3)c1 | -2% | ?
Cc1n[nH]c(=S)n1/N=C/c1ccc(OCc2ccc(Cl)cc2Cl)cc1 | -2% | -14%
CCCCOc1ccc(S(=O)(=O)NCc2csc(-c3ccc(OC)cc3)n2)cc1 | -4% | 5%
O=C(COC(=O)c1c2c(nc3ccccc13)CCCC2)Nc1ccc2c(c1)OCO2 | -6% | 25µM*
Cc1cccc(CC2C(=O)Nc3ccccc32)c1 (stereo not given) | -4% | 5%
COc1ccc(/C=N/NC(=O)c2nn(-c3ccc(C)c(C)c3)c(=O)c3ccccc23)cc1 | -6% | -11%
CCOC(=O)/C=c1\s/c(=C\c2ccc(C(F)(F)F)cc2)c(=O)n1CC(=O)NCc1ccco1 | -4% | ?
Cc1ccc2occ(CC(=O)Nc3ccc(Cl)c(C(F)(F)F)c3)c2c1 | -7% | -1%
COC(=O)C1CN(C#N)N(c2ccc(Cl)cc2)C12c1ccccc1-c1ccccc12 (stereo not given) | -9% | 25µM*
CN(C)Cc1ccccc1-c1cc(N(C)Cc2ccco2)ncn1 | -1% | -10%
C=C(C)CSc1nnc([C@@H](N)Cc2c[nH]c3ccccc23)o1 | -5% | 2%
CCc1ccc2c(CN3CCc4ccccc43)cc(=O)oc2c1 | -4% | 32µM*
Cc1sc2nc(SCC(=O)NCc3ccco3)n(-c3ccccc3)c(=O)c2c1C | 3% | -10%
CC(C)c1ccc(CNc2nc(-c3ccco3)nn2S(=O)(=O)c2ccc3ccccc3c2)cc1 | 0% | 10µM*
O=C1N/C(=N\N=C\c2ccc3ncccc3c2)SC1Cc1ccc(SC(F)F)cc1 (stereo not given) | 25µM* | 16µM*
CCOC(=O)N1CCN(C(=O)CSc2nc3c(cnn3-c3ccccc3)c(=O)[nH]2)CC1 | 0% | 3%
COc1ccc2c(c1)C(=O)[C@H](OC(=O)N[C@H]1CCCc3ccccc31)[C@@H](c1ccc(OC)c(Br)c1)O2 | -2% | ?
O=C(NCc1ccc2c(c1)OCO2)c1ccc2c(c1)N(Cc1cccc(Cl)c1)C(=O)c1ccccc1S2=O (stereo not given) | -3% | ?
CC(=O)Nc1ccccc1-c1nc2ccccc2n(CC(=O)c2ccc(C)c(C)c2)c1=O | -1% | -5%
Cc1ccc(OCCn2c(CCNC(=O)C(C)C)nc3ccccc32)cc1 | -6% | -9%
CCN(CC)S(=O)(=O)c1ccc(/C=C/C(=O)OCC(=O)Nc2cccc3ccccc23)cc1 | -2% | -10%
COC(=O)c1ccc(C23CC4(C2)[C@H](CN(C)[C@@H]4c2ccccc2)C3c2ccccc2)cc1 (stereo not given in full) | -4% | 1%
SMILES | Cruzain inh Det | Cruzain noTriton
CCOC(=O)C1=C(CSc2nc(-c3ccccc3)ccc2C#N)OC(N)=C(C#N)C1c1ccccc1 (stereo not given) | -2% | 25µM*
COCCCn1c(=N)c(C(=O)NCC2CCCO2)cc2c(=O)n3ccccc3nc21 (stereo not given) | 28µM* | ?
CC(C)c1ccccc1NC(=O)COC(=O)Cc1ccsc1 | -3% | -2%
NC1=N[C@H](c2ccc(Cl)cc2)N(c2ccc(S(N)(=O)=O)cc2)C(N)=N1 | -2% | 2%
CCOc1ccc2oc(=O)cc(CN3CCN(C(=O)c4ccc(Cl)cc4)CC3)c2c1 | -4% | 5%
O=C(OCc1nc2scc(-c3ccccc3)c2c(=O)[nH]1)c1cccc([N+](=O)[O-])c1 | -7% | 25µM*
C[C@H](NC(=O)[C@@H]1C[C@H]1[C@@H](NC(=O)OCc1ccccc1)c1ccccc1)c1ccccc1 | 1% | 16µM*
O=C(Cn1ncc2c3ccccc3n(Cc3cccc(Cl)c3)c2c1=O)NCCCN1CCCCC1 | -6% | 0%
C=C(CC(=O)O)C(=O)O (tested in a mixture with another compound) | -3% | -3%
CCNc1nc(NC(C)(C)C)nc(N2CCCC2)n1 | 0% | -14%
CCc1nnc(/N=C/c2c(O)n(-c3ccc(Cl)cn3)c(=O)c3ccccc23)s1 | -7% | ?
CCCCN(CCCC)C(=O)CN(C)S(=O)(=O)c1ccc2c(c1)c(=O)n(C)c(=O)n2C | 1% | ?
CCn1c2ccccc2c2cc(NC(=O)CSc3nnc(-c4cccc(Cl)c4)o3)ccc21 | 6% | 10µM*
CCN(CC)S(=O)(=O)c1ccc(C(=O)NCCSc2c(-c3ccc(C)cc3)[nH]c3ccccc23)cc1 | -1% | 25µM*
